Assay [1] is described as follows: qHTS Screen of the MIPE 4.0 Collection Against Ewings Sarcoma (TC71) (AID 1259253). Note: nearly all actives have a fitted effect of over 40% in size. Note: potency is the fitted concentration of half-maximal effect. Conditions: TC71 Ewing sarcoma viability, CellTiter-Glo, 48 h; series mostly up to 45.8 µM. In short, it runs like this:
(§1)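 Cells plated in serum-containing RPMI (5% FBS) and treated with compound dilutions for 48 h. Readout luminescent viability; normalization relied on vehicle (no inhibition) and media-only columns (full inhibition).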
A general note: In qHTS, concentration-response curves come from the screen itself.

A short description of assay [2]: qHTS Screen of the MIPE 4.0 Collection Against Ewings Sarcoma (EW8) (AID 1259255). Note: nearly all actives have a fitted effect of over 35% in size. Note: potency is the fitted concentration of half-maximal effect. Conditions: EW8 Ewing sarcoma viability, CellTiter-Glo, 48 h; series mostly up to 45.8 µM. In short, it runs like this:
as §1

Assay [3] in a line: qHTS assay to identify small molecule inhibitors of chordoma cells - UCH-2 (AID 1259356). Conditions: UCH-2 chordoma viability, CellTiter-Glo ATP luminescence, 48 h; series mostly up to 46.1 µM.
The nature of assay [4]: P-glycoprotein substrates identified in KB-3-1 adenocarcinoma cell line, qHTS therapeutic library screen (AID 1346986). Note: nearly all actives have a fitted effect of over 60% in size.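 Note: potency is the fitted concentration of half-maximal effect; potency is for cytotoxicity meaning loss of cell viability.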 Conditions: KB-3-1 parental cells viability, CellTiter-Glo, 72 h; series mostly up to 44.5 µM. In short, it runs like this:
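Dose-response cytotoxicity, KB-3-1 vs P-gp-high KB-8-5-11, no colchicine in assay medium. Read: CellTiter-Glo at 72 h.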

Assay [5] can be described thus: qHTS Screen of the MIPE 4.0 Collection Against Ewings Sarcoma (TC32) (AID 1259256). Note: nearly all actives have a fitted effect of over 45% in size. Note: potency is the fitted concentration of half-maximal effect. As to conditions: TC32 Ewing sarcoma viability, CellTiter-Glo, 48 h; series mostly up to 45.8 µM. In short, it runs like this:
as §1

Assay [6] is described as follows: Identifying Small Molecule Inhibitors of Pancreatic Cancer Stem Cells (Panc1, Spheroid) (AID 1259359).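 Note: potency is the fitted concentration of half-maximal effect; compound exposure lasted 48 h before reading.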 Conditions: Panc1 spheroid cancer stem cell viability; series mostly up to 46.1 µM. In short, it runs like this:
(§2)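 Endpoint: ATP-based luminescence, 48 h drug exposure. Bortezomib at 9.2 uM final as full-kill control; DMSO vehicle as negative control; activity normalized between vehicle and cell-free wells.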

A short description of assay [7]: Identifying Small Molecule Inhibitors of Pancreatic Cancer Stem Cells (SN12C, Spheroid) (AID 1259360). Note: potency is the fitted concentration of half-maximal effect. Conditions: Potency: SN12C spheroid viability; series mostly up to 46.1 µM. In short, it runs like this: as §2
Assay [8] in a line: Identifying Small Molecule Inhibitors of Pancreatic Cancer Stem Cells (A278, Adherent) (AID 1259361).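 Note: viability read after 48 h compound exposure; nearly all actives have a fitted effect of over 35% in size.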 Conditions: series mostly up to 46.1 µM. In short, it runs like this:
(§3)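 Pre-formed 14-day tumor spheroids or adherent cells dosed and incubated 48 h, 37C, 5% CO2. Viability assessed by CellTiter-Glo.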

The nature of assay [9]: Identifying Small Molecule Inhibitors of Pancreatic Cancer Stem Cells (A2780, Spheroid) (AID 1259357). Note: potency is the fitted concentration of half-maximal effect.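 Note: spheroids pre-formed over 14 days in stem cell medium on hydrogel; compound exposure lasted 48 h before the ATP luminescence read.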 Conditions: Potency: A2780 spheroid viability; series mostly up to 46.1 µM. In short, it runs like this:
as §2

A short description of assay [10]: Identifying Small Molecule Inhibitors of Pancreatic Cancer Stem Cells (SN12C, Adherent) (AID 1259358).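 Note: cell survival measured after 48 h of compound exposure.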 Conditions: viability/growth inhibition; series mostly up to 46.1 µM. In short, it runs like this: as §3

Results filed as inconclusive are left out. Calls of active or inactive are those of the source. Calls come from the whole dose curve; as a rule, active = well fitted curve in the direction sought with a large enough effect; inconclusive = small, poorly fitted or top-dose-only effect, or another doubt; inactive = no such curve, though single readings can be large; an effect the other way counts as inactive or inconclusive.

Turning to `NCC1CCC(C(=O)O)CC1` (centres undefined), in assay [1], the Potency is 9.35 µM (active). Further, the Potency entry in assay [2] was “inactive”. For the same compound, the result in assay [3] was inactive.

With `O=c1[nH]c(=O)n([C@H]2C[C@@H](O)[C@@H](CO)O2)cc1I`, the Potency in assay [1] was 5.9 µM (active); in assay [2] it was 5.26 µM (active). Further, the Potency result in assay [4] is “inactive”.

Turning to `CNC(=O)c1cc(Oc2ccc(NC(=O)Nc3ccc(Cl)c(C(F)(F)F)c3)c(F)c2)ccn1`, the Potency in assay [1] is 20.9 µM (active); in assay [2] it was 20.9 µM (active); in assay [5], 20.9 µM (active); in assay [6], 20.9 µM (active); in assay [7] it was 18.7 µM (active); in assay [4] it was 18.4 µM (active). The IC50 (viability decrease) in [8] was 16.6 µM (active).

On to `C=C[C@@H]1CN2CCC1C[C@@H]2C(O)c1ccnc2ccc(OC)cc12` (some centres undefined), for which the values for the Potency in assay [1] and in assay [5] were 4.18 µM (active) and 1.18 µM (active), respectively.

Regarding `CCN1C[C@H](C)n2c(c(O)c3c(=O)n(Cc4ccc(F)c(Cl)c4)nc(C(=O)NC)c32)C1=O`, the Potency entry in assay [1], in [2] and in assay [4] was “inactive” in each case.

`CNC(=O)c1cc(COc2nnc(Nc3ccc(Cl)cc3)c3ccoc23)ccn1`: the Potency result in assay [1], in assay [2], in assay [9], in [10] and in assay [4] was “inactive” throughout.

Consider `O=c1cc(-c2ccc(O)c(O)c2)oc2cc(O)cc(O)c12`, for which the Potency result in [1], in assay [2], in assay [5] and in assay [4] was “inactive” throughout.

With `COc1ccc2c(c1)CC[C@H]1[C@@H]2CC[C@]2(C)[C@@H](NCCCCCCN3C(=O)C=CC3=O)CC[C@H]12`, the Potency in [1] is 16.6 µM (active); in [7], 20.9 µM (active). Moreover, the Potency result in [2] was “inactive”. The IC50 (viability decrease) in assay [8] was 20.9 µM (active).

Consider `COc1ccc(-c2nc3ccc(C4=NNC(=O)CC4C)cc3[nH]2)cc1` (centres undefined), for which the Potency result in assay [1] and in assay [2] was “inactive” each time. In assay [3], the compound was called inactive.

`CC(O)=C(C#N)C(=O)Nc1ccc(C(F)(F)F)cc1`: the Potency was 18.7 µM (active) in [1] and 20.9 µM (active) in assay [2]. Moreover, the Potency entry in assay [10] and in assay [7] was “inactive” throughout. Moreover, the IC50 (viability decrease) in [8] is 16.6 µM (active).

`Cc1ccccc1C(=O)c1ccc(Nc2ccc(Br)cc2N)cc1Cl`: the results for the Potency in [1], in assay [2] and in assay [4] were 16.6 µM (active), 23.5 µM (active) and 14.6 µM (active), respectively.

`CC[C@H](NC(=O)[C@H](C)NC)C(=O)N1C[C@@H](O)C[C@H]1Cc1c(-c2[nH]c3cc(F)ccc3c2C[C@H]2C[C@H](O)CN2C(=O)[C@H](CC)NC(=O)[C@H](C)NC)[nH]c2cc(F)ccc12`: the Potency result in assay [1], in [2] and in [4] was “inactive” in each case.

Take `Cc1ccc(NC(=O)Nc2cc(C(F)(F)F)ccc2F)cc1Nc1ccc2c(c1)NC(=O)C2=Cc1ccc[nH]1`: the Potency in assay [1] and in [5] was 26.4 µM (active) each time.

As for `N=C1SC(=Cc2ccc(-c3ccc4c(c3)C(=O)NC4=O)o2)C(=O)N1c1ccc(Br)cc1`, the Potency in assay [1] was 20.9 µM (active); in assay [5], 18.7 µM (active). Further, the Potency entry in assay [2] and in assay [4] was “inactive” in each case.

In the case of `Nc1ccc(-c2ccc3ncc4ccc(=O)n(-c5cccc(C(F)(F)F)c5)c4c3c2)cn1`, the values for the Potency in assay [1], in assay [2] and in assay [9] were 0.0083 µM (active), 0.0066 µM (active) and 0.743 µM (active), respectively. The Potency result in [10] was “inactive”.

As to `NC1(C(=O)N[C@@H](CCO)c2ccc(Cl)cc2)CCN(c2ncnc3[nH]ccc23)CC1`, the Potency in assay [1] and in assay [5] was 16.6 µM (active) throughout.

`CN[C@@H](C)[C@H]1[C@H](O)C[C@@]2(C)[C@@H]3CC[C@H]4C(C)(C)[C@@H](NC)CC[C@@]45C[C@@]35CC[C@]12C`: the Potency result in assay [1] and in assay [2] was “inactive” in each case. Moreover, in [4], the outcome is “inactive [at 9.29 µM]”.

Turning to `O=C(O)CCNc1cc(N2CCc3ccccc3CC2)nc(-c2ccccn2)n1`, in assay [1], the Potency is 26.4 µM (active). The Potency result in assay [2] and in [4] was “inactive” each time.

As for `CN(C)c1ccc(-c2nc3ncc(Cl)c(N4CCN(CC(=O)Nc5nccs5)CC4)c3[nH]2)cc1`, the results for the Potency in [1] and in [2] were 18.7 µM (active) and 16.6 µM (active), respectively. The Potency result in [4] is “inactive”.

As for `CO[C@H]1O[C@@H]2O[C@@]3(C)CC[C@@H]4[C@@H](C)CC[C@@H]([C@H]1C)[C@@]24OO3`, the Potency is 4.69 µM (active) in assay [1] and 5.9 µM (active) in assay [2]. Further, the Potency result in assay [4] was “inactive”.

On to `COc1ccc(Cn2ccc3ccc(C(=O)NO)cc32)cc1`, for which the Potency in assay [1] was 13.2 µM (active); in assay [2] it was 14.8 µM (active); in assay [5], 11.8 µM (active). In addition, the Potency result in [4] was “inactive”.

On to `Cc1cc(NC(=O)Nc2ccc(N(C)C)cc2)c2cc(F)cc(F)c2n1`, for which the Potency entry in [1] and in assay [4] was “inactive” each time. In addition, in assay [2], the Potency is 26.4 µM (active).

As for `CC(C)CN(C[C@@H](O)[C@H](Cc1ccccc1)NC(=O)O[C@H]1CO[C@H]2OCC[C@H]21)S(=O)(=O)c1ccc(N)cc1`, the results for the Potency in assay [1] and in [2] were 3.72 µM (active) and 1.32 µM (active), respectively. For the same compound, in assay [3], the result was inactive. In addition, the Potency entry in assay [4] is “inactive”.

As to `COc1nccc(-c2c(-c3ccc(F)cc3)ncn2C2CCC(O)CC2)n1` (centres undefined), the Potency in assay [1] is 14.8 µM (active). For the same compound, the Potency result in [2] and in [4] was “inactive” each time.

Take `CCC=CC[C@H]1C(=O)CC[C@@H]1CC(=O)OC`: the Potency in assay [1] was 16.6 µM (active). For the same compound, the Potency result in assay [2], in assay [10], in assay [7] and in assay [4] was “inactive” each time. In assay [8], the IC50 (viability decrease) entry was “inactive”.

For the origin of these results see PubChem BioAssay (NCATS).
